# A549 tox: Nrf2 qHTS screen for inhibitors: counterscreen for cytotoxicity; A549 ARE-Fluc cells, CellTiter-Fluor viability, 18-24 h; Potency, µM (series often up to 46 µM), inactives show at the highest dose activity change, negative = cytotoxicity, usual class: inhibitors; 390,000 tested, 0.16% active; AID 504648, 2011; also: % is scaled to controls: 0 for no effect and ±100 for the full control effect
#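 A549 ARE_Fluc cells in 5% FBS OPTI-MEM were exposed to compounds in concentration-response for 18-24 h at 37 deg C. Viability was read by CellTiter-Fluor fluorescence (Ex 405/Em 525) after 30 min, before the luciferase read.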
# S2 tox: Viability Counterscreen for Primary qHTS for Inhibitors of ATXN expression; 400,000 tested, 0.49% active; Potency, µM (top dose mostly 56.7 µM), most hits filed as cytotoxic; S2 cells (HEK-293 line with an ATXN2-luciferase reporter) viability, CellTiter-Fluor protease fluorescence, 24 h; AID 651635, 2014; also: nearly all actives have a fitted effect of over 40% in size
# Nrf2 activator: qHTS of Nrf2 Activators. AREc32 ARE-luciferase reporter (MCF7-derived line), luminescence, 24 h. Potency, µM (doses to about 46.1 µM), for the others: top-dose activation, actives largely listed as activators. 410,000 tested, 0.31% active; also: % of control where 0% means no effect; nearly all actives have a fitted effect of over 65% in size
#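 Each well held 1000 AREc32 cells, which were incubated with compound for 24 hr at 37 deg C after overnight attachment, and ARE reporter activity was quantified by firefly luciferase luminescence.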
# ATXN2 expr inh: Primary qHTS for Inhibitors of ATXN expression; 360,000 tested, 0.72% active; HEK-293 ATXN2-luciferase reporter, luminescence, 24 h; Potency, µM (doses to about 57 µM), for the others: at the top dose activity change, negative = inhibition, usual class: inhibitors; also: % is scaled to controls: 0 for no effect and ±100 for the full control effect; nearly all actives have a fitted effect of over 55% in size
#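 ATXN2-luciferase reporter cells (luciferase flanked by upstream and downstream ATXN2 gene portions) were treated 24 h at 37 °C with compounds at up to 57 uM. SteadyGlo luminescence gave expression; GF-AFC fluorescence gave viability.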
# Nrf2 block: Nrf2 qHTS screen for inhibitors; A549 ARE-Fluc reporter, luciferase luminescence, 18-24 h; Potency, µM (series often up to 46 µM), inactives show top-dose activity change, negative = inhibition, most hits filed as inhibitors; 360,000 tested, 2.1% active; also: % is scaled to controls: 0 for no effect and ±100 for the full control effect; nearly all actives have a fitted effect of over 60% in size
#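 Cells were seeded and rested 2 h, then exposed to compounds for 18-24 h. CellTiter-Fluor was read first as a viability measure. BugLite was added 15 min before the final luminescent read of ARE-luciferase activity in A549 cells.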
# Starred values were filed as active, the others as inactive; i = inactive; ? = inconclusive; / = not tested or not shown; [ ] = dose if it differs, or a comment. Sampled rows, rich in hits. Any-hit rate of the full collection: about 2.9%. Calls follow the shape of the dose curve; as a rule, active = well fitted curve in the direction sought with a large enough effect; inconclusive = small, poorly fitted or top-dose-only effect, or another doubt; inactive = no such curve, though single readings can be large; an effect the other way counts as inactive or inconclusive. Potency is read from the fitted curve at half-maximal effect.
SMILES,A549 tox,S2 tox,Nrf2 activator,ATXN2 expr inh,Nrf2 block
Cc1ccc(/C=C2\SC(=S)N(CCCC(=O)NNC(=O)c3ccccc3O)C2=O)cc1,-3%,i,-3%,/,10µM*
O=C(O)c1ccccc1C(=O)Nc1ccc(S(=O)(=O)Nc2nccs2)cc1,0%,i,0%,4%,-1%
COC(=O)c1c(C)[nH]c(C(=O)OCC(=O)c2c(N)n(CC(C)C)c(=O)n(C)c2=O)c1C,-14%,i,5%,?,15µM*
Nc1[nH]c(C(=O)c2ccccc2)c(-c2ccc(Br)cc2)c1C(=O)NC1CCCCC1,/,i,-1%,19%,/
NS(=O)(=O)c1ccc(CCNC(=O)Nc2ccc(Cl)c(Cl)c2)cc1,-27%,i,0%,?,21µM*
Cc1nc2nc(-c3ccco3)[nH]n2c(=O)c1Cc1ccccc1,-8%,i,?,-1%,/
Clc1ccc(-n2ncc3c(NCc4cccnc4)ncnc32)cc1Cl,1%,i,4%,20%,30%
O=C(CN1CCN(c2ccc(F)cc2)CC1)NCc1cccs1,9%,i,0%,-8%,26%
CCCCCc1cc(=O)oc2c(C(CCN3CCCCC3)c3cc(OC)c(OC)c(OC)c3)c(OC)cc(OC)c12 (stereo not drawn),-20%,20µM*,-5%,32µM*,6%
CCOC(=O)Nc1cccc(OCC(=O)Nc2ccc(OC)cc2OC)c1,?,i,2%,-5%,15µM*
Cc1ccc(C(=O)N(C)CCOc2ccccc2)cc1S(=O)(=O)N1CCCCC1,-17%,?,-1%,-24%,21µM*
COc1ccc(-c2onc3ccc(C(=O)/C=C/N(C)C)cc23)cc1,-13%,i,3%,-13%,?
CC(C)[C@H](NC(=O)N1CCn2c1nc1ccccc12)C(=O)N[C@H](Cc1ccccc1)C(=O)O,10%,i,0%,-6%,3%
O=C(NC1CC1)c1cc(-c2ccco2)nc2ccccc12,1%,i,13µM*,-1%,-8%
COc1ccc(C2/C=C\CN(S(=O)(=O)/C=C/c3ccccc3)CC(=O)N2Cc2ccc(F)cc2)cc1 (stereo not drawn),0%,i,5%,5%,5%
CCCn1c(N2CCC(Cc3ccccc3)CC2)nc2c1c(=O)[nH]c(=O)n2C,?,i,5%,-4%,/
C=CCNc1c(O)cc2c(O)c1C[C@@H](C)C[C@H](OC)[C@@H](O)[C@@H](C)C=C(C)[C@H](OC(N)=O)[C@@H](OC)C=CC=C(C)C(=O)N2,/,/,/,0.77µM*,/
CN(C)S(=O)(=O)Oc1ccc(C(=O)Nc2cccc(Cl)c2)cc1,-3%,i,2%,31%,?
Cc1cc(=O)oc2cc(OCCCC[n+]3ccccc3)ccc12,1%,i,0%,8%,?
Cc1ccc(/C=C/C(O)=C2/C(=O)N(C)C3(C)CC2c2ccccc2O3)cc1 (stereo not drawn),-8%,?,?,?,?
COc1ccc(CCNC(=O)c2ccccc2NS(=O)(=O)c2c(F)cccc2F)cc1,0%,i,-1%,-10%,?
CCOC(=O)[C@H]1[C@H]2COc3ccc(Br)cc3[C@@H]2N2C(=O)CN(Cc3ccc(Cl)cc3)C(=O)[C@@]12C,-4%,i,3%,11%,-27%
CN(C1=NC(=O)C(CC(=O)Nc2ccc(Br)cc2)S1)c1ccc(O)cc1 (stereo not drawn),-14%,?,0%,-30%,23µM*
COc1ccc(-c2ncccc2OC(=O)C23CC4CC(CC(C4)C2)C3)cc1OC,-2%,i,-1%,-11%,-11%
COc1ccc(/C=C/C(=O)N2CCC(c3nc4ccccc4o3)CC2)cc1,0%,/,0%,/,?
SMILES,A549 tox,S2 tox,Nrf2 activator,ATXN2 expr inh,Nrf2 block
COc1ccc(NC(=O)COc2cccc3c2OC(C)(C)C3)cc1OC,-10%,i,1%,-17%,18µM*
CN(C)c1ccc(C(=C2C=CC(=[N+](C)C)C=C2)c2ccc(N(C)C)cc2)cc1,/,18µM*,/,7.7µM*,/
Cc1ccccc1C(=O)Nc1scc(-c2ccc(Br)cc2)c1C(=O)O,-25%,?,-2%,-3%,8.2µM*
O=C(Nc1ccc(C(F)(F)F)cc1)C1CCCN1S(=O)(=O)c1cccc2cccnc12 (stereo not drawn),-9%,i,4%,-27%,/
CCN(CC)CCNC(=O)c1ccc(NC(=O)c2cc(-c3ccco3)nc3ccccc23)cc1,16%,?,25%,?,?
COc1ccc(OC)c(C2SCCN2S(=O)(=O)c2cccc(C(F)(F)F)c2)c1 (stereo not drawn),-7%,i,-1%,-5%,21µM*
O=C(c1cnc(N2CCN(c3ncccn3)CC2)c2ccccc12)N1CCN(c2ccccn2)CC1,-2%,i,0%,-15%,?
Cc1ccc(Cn2c(CCCNC(=O)c3ccco3)nc3ccccc32)cc1,3%,i,8%,-17%,8%
CSc1ccc(CN2CCN(C(=O)CC(C)C)CC2)cc1,0%,i,-1%,-16%,26µM*
CCOC(=O)c1c(NC(=O)C2=C(C)NC(=S)NC2c2ccc(C)cc2)sc(C)c1C (stereo not drawn),-19%,/,2%,-6%,?
CCCCOc1ccc(CSC(=N)N)cc1Cl,11%,?,6%,25µM*,-2%
COc1ccc(NC(=O)c2sc3ncnc(N4CCN(c5ccccn5)CC4)c3c2C)cc1Cl,?,i,0%,?,15µM*
N#CC1=C(N)N2C(=C(C#N)C1c1ccc(Br)cc1)Nc1ccccc12 (stereo not drawn),?,/,-1%,?,12µM*
N#Cc1ccc(S(=O)(=O)N2CCC(C(=O)N3CCN(Cc4ccc5c(c4)OCO5)CC3)CC2)cc1,-8%,i,0%,-38%,18µM*
CCc1ccc(/C=C/C(=O)c2cc(Br)ccc(=O)c2O)cc1,?,?,?,32µM*,7.3µM*
O=C(O)c1cccc2c1C(=O)c1ccccc1-2,0%,i,2%,10%,1%
O=S1(=O)C=C(Sc2nc3ccccc3s2)c2ccccc21,23µM*,7.1µM*,-2%,?,18µM*
CCOC(=O)C1=C(CN2CCN(C(=O)c3ccco3)CC2)NC(=O)NC1c1ccc(OC)cc1 (stereo not drawn),1%,i,0%,/,?
Oc1ccccc1CNc1cnc2ccccc2c1,-13%,i,?,15%,?
CC(CNC(=O)c1cc(COc2ccc3ncccc3c2)on1)c1ccccc1 (stereo not drawn),-16%,/,2%,?,15µM*
C=C1C(O)[C@@H]2O[C@]3(CC[C@H](/C=C/C(C)[C@@H]4CC(C)=CC5(O[C@H](C[C@@](C)(O)CO)CCC5O)O4)O3)CC[C@H]2O[C@@H]1C(O)CC(C)[C@H]1OC2(CCCCO2)CCC1C (stereo partly drawn),?,?,?,-24%,?
Cc1nn(Cc2c(Cl)cccc2Cl)c(C)c1NC(=O)c1cn(-c2ccccc2)nc1-c1ccccc1,13µM*,13µM*,-2%,13µM*,12µM*

# Screening data from PubChem.
